According to PubChem BioAssay (NCI):
This is part of a sample that, as a whole, favours compounds with a hit. Of some 83,000 tested, about 20% had one in any assay.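 For each line, cells grew in 96-well plates with the test compound present at a single concentration for 48 hours.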 Values without a mark were called inactive. Active and inactive are the calls of the source. Rule for the calls: active = growth percent below 10; inactive = the rest.

Assays:
Assay in all cases: NCI-60 one-dose screen, 48 h (100 = growth as untreated, 0 = no growth, -100 = all killed)
Conditions in all cases: 10 µM
HCT-15 colon = system: HCT-15 colon
HT29 colon = system: HT29 colon
SNB-75 CNS = system: SNB-75 CNS
SNB-19 CNS = system: SNB-19 CNS
U251 CNS = system: U251 CNS
PC-3 prostate = system: PC-3 prostate
SK-MEL-5 melanoma = system: SK-MEL-5 melanoma
UACC-62 melanoma = system: UACC-62 melanoma
LOX IMVI melanoma = system: LOX IMVI melanoma
SK-MEL-28 melanoma = system: SK-MEL-28 melanoma

Compound: COc1cccc2c1C(=O)c1c(O)c3c(c(O)c1C2=O)C[C@@](O)(C(=O)COC(=O)c1ccccc1)C[C@@H]3OC1CC(N)C(O)C(C)O1 (stereo not given in full)
- growth (HCT-15 colon): -72% (active)
- growth (HT29 colon): -95.1% (active)
- growth (SNB-75 CNS): -84.3% (active)
- growth (SNB-19 CNS): -75.4% (active)
- growth (U251 CNS): -95.4% (active)
- growth (PC-3 prostate): -95.6% (active)
- growth (SK-MEL-5 melanoma): -97.2% (active)
- growth (UACC-62 melanoma): -97% (active)
- growth (LOX IMVI melanoma): -87.1% (active)
- growth (SK-MEL-28 melanoma): -88.9% (active)

Compound: Cc1ccc(S(=O)(=O)N2CCc3ccccc3CC2)cc1
- growth (HCT-15 colon): 78.4%
- growth (HT29 colon): 91.8%
- growth (SNB-75 CNS): 78.6%
- growth (SNB-19 CNS): 68%
- growth (U251 CNS): 56.3%
- growth (PC-3 prostate): 36.4%
- growth (SK-MEL-5 melanoma): 46.1%
- growth (UACC-62 melanoma): 74.1%
- growth (LOX IMVI melanoma): 76.4%
- growth (SK-MEL-28 melanoma): 94.6%

Compound: N=C(N)c1ccc(-c2ccc(-c3cccs3)s2)nc1
- growth (HCT-15 colon): 12.2%
- growth (HT29 colon): -20.1% (active)
- growth (SNB-75 CNS): 41.3%
- growth (SNB-19 CNS): 87.8%
- growth (U251 CNS): 28%
- growth (PC-3 prostate): 43.7%
- growth (SK-MEL-5 melanoma): 68.6%
- growth (UACC-62 melanoma): 86.8%
- growth (LOX IMVI melanoma): 10.5%
- growth (SK-MEL-28 melanoma): 83.7%

Compound: C=CCOc1ccc2c(c1)CC[C@@H]1[C@@H]2CC[C@]2(C)C(=O)/C(=N/O)C[C@@H]12
- growth (HCT-15 colon): 41.6%
- growth (HT29 colon): 2.91% (active)
- growth (SNB-75 CNS): 18.9%
- growth (SNB-19 CNS): 69.5%
- growth (U251 CNS): 68.8%
- growth (PC-3 prostate): 42.1%
- growth (SK-MEL-5 melanoma): 77.4%
- growth (UACC-62 melanoma): 93.5%
- growth (LOX IMVI melanoma): 42.3%
- growth (SK-MEL-28 melanoma): 106%

Compound: S=C(Cc1ccc(-c2ccccc2)cc1)N1CCOCC1
- growth (HCT-15 colon): 104%
- growth (HT29 colon): 103%
- growth (SNB-75 CNS): 83.1%
- growth (SNB-19 CNS): 110%
- growth (U251 CNS): 96.6%
- growth (PC-3 prostate): 76.7%
- growth (SK-MEL-5 melanoma): 92.9%
- growth (UACC-62 melanoma): 87.2%
- growth (LOX IMVI melanoma): 92%
- growth (SK-MEL-28 melanoma): 106%

Compound: COc1ccc(C(=O)/C=C/c2cc(-c3ccc4c(c3)OCO4)n[nH]2)cc1OC
- growth (HCT-15 colon): 52.1%
- growth (HT29 colon): 36.4%
- growth (SNB-75 CNS): 60.3%
- growth (SNB-19 CNS): 47.1%
- growth (U251 CNS): 31.8%
- growth (PC-3 prostate): 48.4%
- growth (SK-MEL-5 melanoma): 81.7%
- growth (UACC-62 melanoma): 88.9%
- growth (LOX IMVI melanoma): 47.5%
- growth (SK-MEL-28 melanoma): 103%

Compound: CCCCCN(CCCCC)C(C)C(O)c1ccc2cc(Cl)c3ccccc3c2c1 (stereo not given)
- growth (HCT-15 colon): 93.1%
- growth (HT29 colon): 55.5%
- growth (SNB-75 CNS): 93.8%
- growth (SNB-19 CNS): 104%
- growth (U251 CNS): 90%
- growth (PC-3 prostate): 80.6%
- growth (SK-MEL-5 melanoma): 89.9%
- growth (UACC-62 melanoma): 88.2%
- growth (LOX IMVI melanoma): 94.3%
- growth (SK-MEL-28 melanoma): 108%

Compound: CCCCc1ccc(NC(=O)N(CCCl)N=O)cc1
- growth (HCT-15 colon): 102%
- growth (HT29 colon): 99.6%
- growth (SNB-75 CNS): 90.4%
- growth (SNB-19 CNS): 88.5%
- growth (U251 CNS): 80.8%
- growth (PC-3 prostate): 94%
- growth (SK-MEL-5 melanoma): 97.9%
- growth (UACC-62 melanoma): 86.2%
- growth (LOX IMVI melanoma): 89.3%
- growth (SK-MEL-28 melanoma): 101%

Compound: O=C(Nc1cccc([N+](=O)[O-])c1)NN1CCCCCC1
- growth (HCT-15 colon): 90.4%
- growth (HT29 colon): 107%
- growth (SNB-75 CNS): 105%
- growth (SNB-19 CNS): 95.6%
- growth (U251 CNS): 87.2%
- growth (PC-3 prostate): 83.1%
- growth (SK-MEL-5 melanoma): 96%
- growth (UACC-62 melanoma): 76.2%
- growth (LOX IMVI melanoma): 97.2%
- growth (SK-MEL-28 melanoma): 112%

Compound: CC(=O)n1nc(C(=O)OC(C)(C)C)c2cc(F)c(F)cc21
- growth (HCT-15 colon): 101%
- growth (HT29 colon): 100%
- growth (SNB-75 CNS): 80.2%
- growth (SNB-19 CNS): 94.9%
- growth (U251 CNS): 104%
- growth (PC-3 prostate): 97.7%
- growth (SK-MEL-5 melanoma): 87%
- growth (UACC-62 melanoma): 80.3%
- growth (LOX IMVI melanoma): 98.2%
- growth (SK-MEL-28 melanoma): 96.8%

Compound: COc1ccc2nc(/C=C/c3ccc(N(C)C)cc3)sc2c1
- growth (HCT-15 colon): 93.8%
- growth (HT29 colon): 93.3%
- growth (SNB-75 CNS): 92.3%
- growth (SNB-19 CNS): 131%
- growth (U251 CNS): 90.7%
- growth (PC-3 prostate): 98.9%
- growth (SK-MEL-5 melanoma): 90.1%
- growth (UACC-62 melanoma): 94.7%
- growth (LOX IMVI melanoma): 91.5%
- growth (SK-MEL-28 melanoma): 109%

Compound: O=c1[nH]c(=O)n(C2C[C@@H](O)[C@@H](CO)O2)cc1F (stereo not given in full)
- growth (HCT-15 colon): 39%
- growth (HT29 colon): 27.2%
- growth (SNB-75 CNS): 20.3%
- growth (SNB-19 CNS): 41.6%
- growth (U251 CNS): 34.2%
- growth (PC-3 prostate): 44%
- growth (SK-MEL-5 melanoma): -69% (active)
- growth (UACC-62 melanoma): 13.9%
- growth (LOX IMVI melanoma): 14.1%
- growth (SK-MEL-28 melanoma): 37.9%

Compound: CCOC(=O)CSC(=S)SCC(=O)OCC
- growth (HCT-15 colon): 94.6%
- growth (HT29 colon): 99.8%
- growth (SNB-75 CNS): 83.1%
- growth (SNB-19 CNS): 105%
- growth (U251 CNS): 104%
- growth (PC-3 prostate): 103%
- growth (SK-MEL-5 melanoma): 106%
- growth (UACC-62 melanoma): 101%
- growth (LOX IMVI melanoma): 98.6%
- growth (SK-MEL-28 melanoma): 97.7%

Compound: COc1cc(N=C2C(=O)N(Cc3ccccc3)c3ccccc32)cc(OC)c1OC
- growth (HCT-15 colon): 95.3%
- growth (HT29 colon): 103%
- growth (SNB-75 CNS): 82.6%
- growth (SNB-19 CNS): 95.1%
- growth (U251 CNS): 94.2%
- growth (PC-3 prostate): 97.8%
- growth (SK-MEL-5 melanoma): 94.2%
- growth (UACC-62 melanoma): 90.8%
- growth (LOX IMVI melanoma): 86.9%
- growth (SK-MEL-28 melanoma): 113%
